From PubChem BioAssay AID651839 (Vanderbilt Specialized Chemistry Center, 2012)
Potency and affinity values are given separately. Activity calls are given as the source filed them.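 How the source made its calls: active means compounds whose mean inhibitory potency against the glutamate signal is under 30 µM; inactive means the rest.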

biological target: Metabotropic glutamate receptor 3 (Rattus norvegicus) (UniProt P31422); assay: mGlu3 negative allosteric modulator potency, dose response, HEK/GIRK cells, thallium flux, rat (AID 651839); conditions: HEK293 GIRK rat mGlu3, thallium flux fluorescence; series mostly up to 30 µM
Sequence (P31422 whole entry, looked up): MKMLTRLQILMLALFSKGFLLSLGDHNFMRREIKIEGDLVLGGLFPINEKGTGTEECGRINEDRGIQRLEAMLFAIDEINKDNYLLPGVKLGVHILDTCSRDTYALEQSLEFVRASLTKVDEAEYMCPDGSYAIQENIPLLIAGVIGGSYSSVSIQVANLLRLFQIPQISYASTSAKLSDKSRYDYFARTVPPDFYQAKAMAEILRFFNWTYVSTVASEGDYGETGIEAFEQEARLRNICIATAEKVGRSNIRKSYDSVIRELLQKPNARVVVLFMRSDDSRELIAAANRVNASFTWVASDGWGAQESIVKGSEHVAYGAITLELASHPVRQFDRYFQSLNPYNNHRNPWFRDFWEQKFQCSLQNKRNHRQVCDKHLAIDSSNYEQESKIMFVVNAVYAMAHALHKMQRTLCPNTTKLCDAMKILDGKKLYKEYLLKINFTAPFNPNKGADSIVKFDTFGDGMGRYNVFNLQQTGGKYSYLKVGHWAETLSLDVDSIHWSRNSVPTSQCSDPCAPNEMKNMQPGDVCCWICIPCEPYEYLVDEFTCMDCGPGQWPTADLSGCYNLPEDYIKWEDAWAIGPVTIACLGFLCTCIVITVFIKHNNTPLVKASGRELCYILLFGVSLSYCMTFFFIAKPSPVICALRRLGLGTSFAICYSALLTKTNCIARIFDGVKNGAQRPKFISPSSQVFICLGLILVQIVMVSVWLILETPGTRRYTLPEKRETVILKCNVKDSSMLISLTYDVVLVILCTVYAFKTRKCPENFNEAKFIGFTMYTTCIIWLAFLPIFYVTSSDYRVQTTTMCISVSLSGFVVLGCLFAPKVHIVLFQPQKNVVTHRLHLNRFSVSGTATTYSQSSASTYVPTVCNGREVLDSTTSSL

outcome, inactive:
COc1ccc(COc2ccc(C(=O)N3CC[C@@H](O)C3)cc2)cc1
COc1ccc(COc2ccc(C(=O)NCCC(C)(C)C)cc2)cc1
COc1ccc(COc2ccc(C(=O)N3CCCC(OC)C3)cc2)cc1 (stereo not given)
COc1ccc(COc2ccc(C(=O)N3CC[C@H](O)C3)cc2)cc1
O=C(c1ccc2cc(-c3ccncc3)ccc2c1)N1CCCC(CO)C1 (stereo not given)
COc1ccc(COc2ccc(C(=O)N3CCC(CO)C3)cc2)cc1 (stereo not given)
COc1ccc(COc2ccc(C(=O)N3CCC(OC)C3)cc2)cc1 (stereo not given)
COc1ccc(C#Cc2ccc(C(=O)NCCC(C)(C)C)cc2)c(F)c1
COc1ccc(C#Cc2ccc(C(=O)NCC(C)(C)O)cc2)c(F)c1
COc1ccc(C#Cc2ccc(C(=O)NC(C)(C)CO)cc2)c(F)c1
